KinaseGlo FLuc = Kinase-Glo luciferase inhibition (counter-screen) | Potency, µM (doses to about 38.3 µM), for inactives: at the top dose activity change, negative = inhibition, usual class: inhibitors | 200,000 compounds, 0.28% hits | Kinase-Glo luciferase, ATP luminescence, 8 min | AID 1379; note: % is set by controls: 0 for no effect and ±100 for the full control effect; nearly all actives have a fitted effect of over 60% in size
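Luminescence was the read-out, taken after 8-minute incubation at ambient temperature. Luciferase turned over luciferin with 10 uM ATP in imidazole pH 7.2 buffer containing KCl, MgCl2, Tween 20 and BSA.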
NPC1 promoter act = NPC1 promoter activation. Huh7 NPC1 promoter luciferase reporter, 24 h. Potency, µM (titrated, usually from 9.22 µM), for the others: top-dose activation, hits mostly activators. 320,000 compounds, 2.4% hits. AID 485313; note: % of control where 0% means no effect; nearly all actives have a fitted effect of over 60% in size
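Huh7 reporter cells (NPC1 promoter driving luciferase) are dosed with compound for 24 h at 37 °C, 5% CO2; luciferase detection reagent is then added and luminescence measured after 10 min at ambient temperature.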
Rab9 promoter act = activators of Rab9 promoter. Huh7 Rab9 promoter-luciferase reporter, luminescence, 24 h. Potency, µM (doses to about 9.22 µM), inactives show at the highest dose activation, negative = inhibition, most hits filed as activators. 320,000 compounds, 2.8% hits. AID 485297; note: % of control where 0% means no effect; nearly all actives have a fitted effect of over 60% in size
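Huh7 cells stably carrying Rab9 promoter–luciferase reporter, plated 1500 cells/well, compound added after 2 h and incubated 24 h at 37 °C; luciferase luminescence then read after 10 min with detection reagent.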
FLuc modulator = inhibits or activates purified firefly luciferase, miR-21 counter-screen; P08659; purified FLuc, Km substrates, luminescence inhibition; Potency, µM (titrated, usually from 57.5 µM), without a hit: top-dose activity change, negative = inhibition, actives largely listed as inhibitors; 360,000 compounds, 6.9% hits;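 note: plate controls were vehicle for no effect and reference inhibitor for full effect; nearly all actives have a fitted effect of over 55% in size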
Target sequence (P08659 whole entry, looked up): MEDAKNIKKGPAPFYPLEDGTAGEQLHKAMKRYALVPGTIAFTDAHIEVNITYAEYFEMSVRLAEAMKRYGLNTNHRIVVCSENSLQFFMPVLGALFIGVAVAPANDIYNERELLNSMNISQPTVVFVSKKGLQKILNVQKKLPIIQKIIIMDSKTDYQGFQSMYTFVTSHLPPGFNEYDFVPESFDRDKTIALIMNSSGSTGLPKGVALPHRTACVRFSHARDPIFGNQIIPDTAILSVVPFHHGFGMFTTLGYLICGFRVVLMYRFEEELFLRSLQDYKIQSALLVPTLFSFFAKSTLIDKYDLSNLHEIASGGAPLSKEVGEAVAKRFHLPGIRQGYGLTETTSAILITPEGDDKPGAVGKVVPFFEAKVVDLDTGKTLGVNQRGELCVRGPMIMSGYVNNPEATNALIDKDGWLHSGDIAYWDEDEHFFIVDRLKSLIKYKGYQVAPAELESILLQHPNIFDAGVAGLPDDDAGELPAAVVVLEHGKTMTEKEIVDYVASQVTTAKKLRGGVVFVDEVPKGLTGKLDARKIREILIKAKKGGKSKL
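Biochemical qHTS of compounds, final roughly 60 µM downward over six points, against 10 nM purified firefly luciferase using Km concentrations of substrates (10 uM D-luciferin, 10 uM ATP) in Tris acetate pH 7.5 buffer; luminescence output.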
SMN2 splice up = enhancers of SMN2 splice variant expression. HEK293 SMN2-luciferase splicing reporter, luminescence, 30-36 h. AID 1458. 210,000 compounds, 2.8% hits. Potency, µM (series often up to 46.1 µM), for the others: at the highest dose activity change, positive = activation, usual class: activators; note: % of control where 0% means no effect; nearly all actives have a fitted effect of over 55% in size
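qHTS luciferase splicing reporter: luminescence rises when SMN2 exon 7 is included in transfected HEK293 cells. Compound exposure lasted 30-36 h at 37C, with 4.5 mM final sodium butyrate as control, followed by a ONE-Glo read.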
ELG1 genotox = genotoxicity induction in ELG1-luciferase HEK293T cells; HEK293T ELG1-luciferase reporter, luminescence, 16 h; Potency, µM (highest dose often 46 µM), for inactives: top-dose activity change, positive = activation, actives largely listed as activators; 330,000 compounds, 1.3% hits; AID 504466; note: % of control where 0% means no effect; nearly all actives have a fitted effect of over 60% in size
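HEK293T cells expressing luciferase-tagged ELG1 were treated with compound or DMSO for 16 hr at 37°C. Luciferase activity was then read after 30 min with ONE-Glo at room temperature; rising signal flags genetic stress.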
* marks the source's active call; other numbers are inactive results; ? = inconclusive; . = not tested or not shown; ! = not active in a repeat; [ ] = dose if it differs, or a comment. The list is not random: actives were taken first. Their share in the collection is about 7.5%. Calls come from the whole dose curve; as a rule, active = well fitted curve in the direction sought with a large enough effect; inconclusive = small, poorly fitted or top-dose-only effect, or another doubt; inactive = no such curve, though single readings can be large; an effect the other way counts as inactive or inconclusive. Potency is the fitted concentration of half-maximal effect.

SMILES	KinaseGlo FLuc	NPC1 promoter act	Rab9 promoter act	FLuc modulator	SMN2 splice up	ELG1 genotox
COC(CNC(=O)CN1CCN(Cc2ccccc2F)C1=O)OC	.	-4.3%	-3.7%	-1.8%	.	-3.1%
CN(CCOc1ccccc1)C(=O)c1ccc(Cl)c(S(=O)(=O)N2CCCCC2)c1	.	-3.1%	-3.5%	6.9%	.	0.0%
CNC(=O)c1cc2cccc(OC)c2oc1=O	-0.5%	-0.1%	-2.6%	4.4%	24.2%	8.8%
COc1ccc(CNCc2c(C(=O)O)c(C)n(Cc3ccc(Cl)cc3)c2C)c(OC)c1	.	.	.	-1.3%	5.8%	.
CC(C)(C)c1ccc(/C=C/C(=O)NC2=NCCS2)cc1	-4.3%	0.501µM*	0.398µM*	0.757µM*	?	?
CCOC(=O)c1nn(-c2ccc(Br)cc2)cc1C(=O)c1cccc2ccccc12	3.8%	19.8%	?	6.75µM*	?	17.1%
O=C(N/N=C/c1ccc(Br)s1)c1ccco1	.	?	?	21.3µM*	.	?
CCC(CC)C(=O)Nc1nc2c(s1)CC(C)CC2 (stereo unspecified)	.	.	.	-21.2%	.	.
O=C(Nc1ccc(SC(F)F)cc1)C1=COCCO1	-6.6%	1.26µM*	1µM*	4.78µM*	11.2µM*	2.59µM*
O=C(Nc1ccc(F)cc1)c1ccc(C(=O)N2CCCC(O)C2)cc1 (stereo unspecified)	.	5.2%	3.9%	-4.5%	.	2.6%
O=C(CSc1nnc2ccc3ccccc3n12)c1ccc(F)cc1	.	28.8%	?	6.75µM*	.	.
Cc1ccc(NC(=O)C2OCCc3ccccc32)cc1Cl (stereo unspecified)	-0.3%	7.3%	10.5%	23.9µM*	1.7%	11.2%
COc1ccc2nc(NC(=O)c3ccc(S(=O)(=O)N4CCCC(C)C4)cc3)sc2c1 (stereo unspecified)	.	.	.	0.0%	.	.
Cc1c(CN(C)C(=O)c2nn(C)cc2[N+](=O)[O-])cnn1C	-4.7%	1.6%	-5.5%	5.8%	-9.5%	-3.6%
O=C(NCc1ccccc1)c1cc(-c2ccncc2)nc2ccccc12	.	0.1%	4.5%	-18.3%	.	-8.2%
CCC(=O)Nc1ccc2c(c1)ncn2-c1ccccc1C	-0.4%	-2.0%	0.3%	0.1%	1.0%	4.1%
COC(=O)c1c(-c2ccncc2)csc1NC(=O)c1ccoc1C	1.9%	2.82µM*	2µM*	8.49µM*	11.2µM*	?
CCOC(=O)c1nn(-c2ccc3c(c2)CCN3C(C)=O)cc1O	-11.5%	1.58µM*	2.24µM*	3.79µM*	10µM*	1.64µM*
CC(C)CN(C(=O)c1ccc(C(F)(F)F)cc1)c1c(N)n(CC(C)C)c(=O)[nH]c1=O	.	-0.8%	3.2%	1.5%	.	1.2%
O=C(NCc1ccccn1)c1cc(-c2ccc(-c3ccccc3)cc2)nc2ccccc12	.	2.24µM*	3.55µM*	0.379µM*	.	-7.8%
CCn1cc(CN2CCC(n3nccc3NC(=O)CCOc3ccccc3)CC2)c(C)n1	.	-5.9%	-3.3%	0.0%	.	0.2%
COc1cc(OC)c(C(=O)Nc2cccc(C(C)=O)c2)cc1OC	-8.4%	17.6%	?	13.5µM*	-11.6%	?
COC(=O)c1sc(-c2ccc(Cl)cc2)cc1N	.	2.24µM*	2.51µM*	6.75µM*	.	?
O=C(NC1CCC(O)CC1)c1ccc(Br)o1 (stereo unspecified)	.	.	.	.	.	-1.3%
COc1ccc(C(=O)CSc2nnc(CNC(=O)c3ccccc3F)n2C)cc1OC	.	-2.2%	-0.3%	0.9%	.	-0.2%
SMILES	KinaseGlo FLuc	NPC1 promoter act	Rab9 promoter act	FLuc modulator	SMN2 splice up	ELG1 genotox
Cc1cc(C)c(C)c(OCC(=O)O/N=C(\N)c2ccncc2)c1	.	0.4%	-1.5%	0.1%	.	-5.3%
Cc1cc(N2CCCCC2)nc2ccc(NC(=O)/C=C/c3ccccc3Cl)cc12	.	.	.	-2.9%	-3.6%	.
Cc1nnc(SCC(=O)c2c(N)n(C3CC3)c(=O)[nH]c2=O)n1-c1ccccc1	.	0.3%	1.1%	.	.	2.5%
CC(C)(C)c1ccc(-c2nc(NC(=O)CSc3ncnc4sc5c(c34)CCCC5)ns2)cc1	.	.	.	-2.1%	-5.6%	.
Cc1c(-c2ccc(Br)cc2)nc2ccccn12	.	3.16µM*	2.51µM*	2.39µM*	.	?
CNC(=O)/C(C#N)=C/c1ccc(-c2ccc(OC)cc2[N+](=O)[O-])o1	2.2%	29.3%	?	?	15.8µM*	12.6%
COC(=O)C[N+](C)(C)CC#Cc1ccccc1	-1.5%	1.4%	-1.6%	1.3%	10.4%	1.8%
Cc1ccc2cccc(NC(=O)c3ccc(C#N)cc3F)c2n1	.	.	.	-3.7%	9.1%	.
COc1cccc(NC(=O)c2oc3ccccc3c2NC(=O)c2ccc(OC(C)C)cc2)c1	.	.	.	2.69µM*	9.6%	.
Cc1ccc2cc(C3CC(c4ccco4)=NN3S(=O)(=O)c3ccccc3)c(Cl)nc2c1 (stereo unspecified)	1.1%	-3.0%	-3.9%	2.9%	31.6µM*	-2.4%
COc1ccc(CNc2ccc(-c3ccccc3OC)nn2)cc1	2.4%	11.2%	2.8%	-16.5%	6.4%	0.9%
C/C(=N\Nc1ccc([N+](=O)[O-])cc1)c1ccco1	-10.7%	?	3.55µM*	7.57µM*	.	?
Cc1cc(=O)oc2c(C)c(OC(C)C(=O)NCC3CCC(C(=O)O)CC3)ccc12 (stereo unspecified)	.	6.3%	-1.3%	-0.5%	.	1.1%
Cc1cc(C(=O)CSc2nc3ccccc3n2CCC#N)c(C)n1Cc1cccs1	2.5%	25.0%	?	?	?	8.2µM*
O=C1N=C(N2CCCCC2)S/C1=C\c1cn[nH]c1-c1ccccc1	0.8%	21.0%	14.6%	7.57µM*	?	-0.7%
Oc1ccc2ccccc2c1C1Nc2cccc3cccc(c23)N1	-2.7%	-0.2%	-0.9%	-2.5%	-1.2%	-11.4%
CC1CCCN(c2ccc(C(=O)NCc3cccs3)cn2)C1 (stereo unspecified)	-3.4%	?	?	19µM*	12.6µM*	?
O=C(Cn1cnc2ccccc2c1=O)Nc1ccc2c(c1)OCCO2	-3.7%	2.24µM*	1.78µM*	9.53µM*	12.6µM*	?
CC(Oc1ccccc1F)C(=O)N1CCC(c2nc3ccccc3o2)CC1 (stereo unspecified)	.	.	.	-8.4%	.	.
Cc1cccc(NS(=O)(=O)c2nnc(NC(=O)C3CCCCC3)s2)c1	.	-2.9%	3.0%	6.75µM*!	.	-3.4%
CC(C)C(=O)Nc1ccc(NC(=O)c2cccnc2)cn1	-1.3%	-5.6%	-0.3%	0.2%	2.4%	5.0%
Cc1noc(C)c1COc1ccc(C(=O)N2CCN(S(=O)(=O)c3cccc(F)c3)CC2)cc1	.	.	.	.	.	0.2%

Screening data from PubChem.
